The values below come from the supplement of paper PMC13380429.

In this test the test system is Vero E6 infected with SARS-CoV-2. Put plainly: inhibition of SARS-CoV-2 cytopathic effect; higher = more antiviral protection, active = above 15. Particulars: 48 h. For orientation: Cytopathic effects are the visible damage that an infection or toxin causes in cultured cells.

SMILES strings stand for the structures. Values without a mark were called inactive.

Turning to `O=C1NC(=O)/C(=C/c2ccc3c(c2)OC(F)(F)O3)S1`, the “inhibition of SARS-CoV-2 cytopathic effect” value (from here on “inhibition”) by setting is: (1 nM) 2.29%; (8.33 nM) 1.22%; (100 nM) -6.83%; (833.33 nM) -7.64%; (10000 nM) -7.56%.
`CO/N=C(\C(=O)N[C@@H]1C(=O)N2C(C(=O)[O-])=C(C[n+]3ccn4ncccc43)CS[C@H]12)c1nsc(N)n1` [cefozopran]: the “inhibition” value was -1.88% (1 nM); 1.38% (8.33 nM); -0.43% (100 nM); -0.82% (833.33 nM); -0.02% (10000 nM).
The corresponding values for `O=C(O)COc1cccc(CN(Cc2ccc(-n3cccn3)cc2)S(=O)(=O)c2cccnc2)c1` [taprenepag] are 0.31%, -1.59%, -0.6%, -0.14% and 0.98%.
Take `CCOC(CN1CCN(CC(C)C(=O)c2ccccc2)CC1)c1ccccc1` (stereo not given) [eprazinone]: the “inhibition” value was -5.33% (1 nM); -3.53% (8.33 nM); -2.2% (100 nM); 1.64% (833.33 nM); 0.89% (10000 nM).
Consider `COc1cc(Nc2nc3ccccc3nc2NS(=O)(=O)c2ccc(NC(=O)c3ccc(C)c(OC)c3)cc2)cc(OC)c1`, for which the “inhibition” value is, setting by setting: (1 nM) 1.14%; (8.33 nM) 4.37%; (100 nM) 1.01%; (833.33 nM) -1.67%; (10000 nM) 0.57%.
In the same order, the values of `CCCc1c(OCCCOc2ccc(OCC(=O)O)cc2)ccc(C(C)=O)c1O` are 3.84%, -0.07%, 1.16%, 1.63% and 1.76%.
On to `O=C(NCCCN1CCCCCC1)C(c1ccccc1)C1CCCCC1` (stereo not given), for which the “inhibition” value by setting is: (1 nM) -0.49%; (8.33 nM) 0.99%; (100 nM) 0.31%; (833.33 nM) -2.41%; (10000 nM) -8.06%.
Consider `CCCCC/C=C\C/C=C\CCCCCCCC(=O)NCCCC(=O)O` [GABA-linoleamide], for which the “inhibition” value is 0.87% (1 nM); 4.17% (8.33 nM); 1.92% (100 nM); -0.22% (833.33 nM); -0.15% (10000 nM).
The corresponding values for `CNC(=N)NC(=O)Nc1c(C)cccc1C` [lidamidine] are 0.93%, 2.74%, 3.39%, 3.62% and -2.49%.
Regarding `CN1c2ccccc2C(=O)N2CCc3c([nH]c4ccccc34)C21` (stereo in doubt) [evodiamine], the “inhibition” value is 0.51% (1 nM); 2.11% (8.33 nM); 2.14% (100 nM); 4.34% (833.33 nM); 2.33% (10000 nM).
For `NCCc1cc[nH]n1` [betazole], the “inhibition” value by setting is: (1 nM) 0.58%; (8.33 nM) 1.07%; (100 nM) 2.63%; (833.33 nM) 0.04%; (10000 nM) 0.97%.
In the same order, the values of `CN1CCN(C(=O)c2nc3ccc(Cl)cc3[nH]2)CC1` are -2%, 1.3%, 0.78%, 1.23% and 1.76%.
As to `O=C1NC(=S)NC(=O)C1C(=O)Nc1ccccc1` [merbarone], the “inhibition” value (1 nM) is -0.86%; the “inhibition” value (8.33 nM) is -1.86%; the “inhibition” value (100 nM) was -0.15%; the “inhibition” value (833.33 nM) was -0.03%; the “inhibition” value (10000 nM) is 1.95%.
On to `CC(C)=CCC[C@](C)(O)[C@H]1CC[C@]2(C)[C@@H]1[C@H](O)C[C@@H]1[C@@]3(C)CC[C@H](O)C(C)(C)[C@@H]3[C@@H](O)C[C@]12C` [hemomex-s], for which the “inhibition” value reads like this: (1 nM) -1.07%; (8.33 nM) 0.12%; (100 nM) 5.17%; (833.33 nM) -0.7%; (10000 nM) 0.84%.
Take `Nc1nc(Nc2ccccc2)nc2c1ncn2[C@@H]1O[C@H](CO)[C@@H](O)[C@H]1O`: the “inhibition” value was 2.4% (1 nM); 4.07% (8.33 nM); 1.9% (100 nM); 1.06% (833.33 nM); -2.77% (10000 nM).
The corresponding values for `CCOc1ccccc1OC(c1ccccc1)C1CNCCO1` (stereo not given) [reboxetine] are 0.65%, 1.82%, 0.81%, -0.58% and -1.59%.
For `CNc1nc(C)nc(N[C@H]2CCC[C@@H](C(=O)NCc3ccc(C#N)cc3C(F)(F)F)C2)n1`, the “inhibition” value was 1.51% (1 nM); -1.43% (8.33 nM); -0.92% (100 nM); -0.12% (833.33 nM); -2.39% (10000 nM).
In the same order, the values of `CC(=O)NC1CCSC1=O` (stereo not given) [citiolone] are 3.06%, -0.41%, -6.39%, -4.01% and 2.58%.
Turning to `COc1cc2ncnc(Sc3nnc(C)s3)c2cc1OC`, the “inhibition” value by setting is: (1 nM) -1.42%; (8.33 nM) 0.72%; (100 nM) 3.01%; (833.33 nM) 1.54%; (10000 nM) 24.4% (active).
Regarding `Cc1cccc(-c2[nH]c(C(C)(C)C)nc2-c2ccc3c(c2)OCO3)n1`, the “inhibition” value (1 nM) is -0.26%; the “inhibition” value (8.33 nM) was -0.29%; the “inhibition” value (100 nM) was -0.87%; the “inhibition” value (833.33 nM) was -5.24%; the “inhibition” value (10000 nM) is -2.91%.
